# ChEMBL document CHEMBL1201862, “PubChem BioAssay data set” (2004)
# The campaign covered roughly 400,000 compounds. About 2,100 (0.53%) were called active. About 14% were inconclusive and are not listed. The rule behind the calls is not given here. What follows is part of a selection rich in actives, with near analogues and random picks from the rest.
# Molecular target: Ataxin-2 (Homo sapiens) (UniProt Q99700)
# Test: qHTS for Inhibitors of ATXN expression.
# Type: functional
# Chain of Ataxin-2 (Homo sapiens) (Q99700 whole entry): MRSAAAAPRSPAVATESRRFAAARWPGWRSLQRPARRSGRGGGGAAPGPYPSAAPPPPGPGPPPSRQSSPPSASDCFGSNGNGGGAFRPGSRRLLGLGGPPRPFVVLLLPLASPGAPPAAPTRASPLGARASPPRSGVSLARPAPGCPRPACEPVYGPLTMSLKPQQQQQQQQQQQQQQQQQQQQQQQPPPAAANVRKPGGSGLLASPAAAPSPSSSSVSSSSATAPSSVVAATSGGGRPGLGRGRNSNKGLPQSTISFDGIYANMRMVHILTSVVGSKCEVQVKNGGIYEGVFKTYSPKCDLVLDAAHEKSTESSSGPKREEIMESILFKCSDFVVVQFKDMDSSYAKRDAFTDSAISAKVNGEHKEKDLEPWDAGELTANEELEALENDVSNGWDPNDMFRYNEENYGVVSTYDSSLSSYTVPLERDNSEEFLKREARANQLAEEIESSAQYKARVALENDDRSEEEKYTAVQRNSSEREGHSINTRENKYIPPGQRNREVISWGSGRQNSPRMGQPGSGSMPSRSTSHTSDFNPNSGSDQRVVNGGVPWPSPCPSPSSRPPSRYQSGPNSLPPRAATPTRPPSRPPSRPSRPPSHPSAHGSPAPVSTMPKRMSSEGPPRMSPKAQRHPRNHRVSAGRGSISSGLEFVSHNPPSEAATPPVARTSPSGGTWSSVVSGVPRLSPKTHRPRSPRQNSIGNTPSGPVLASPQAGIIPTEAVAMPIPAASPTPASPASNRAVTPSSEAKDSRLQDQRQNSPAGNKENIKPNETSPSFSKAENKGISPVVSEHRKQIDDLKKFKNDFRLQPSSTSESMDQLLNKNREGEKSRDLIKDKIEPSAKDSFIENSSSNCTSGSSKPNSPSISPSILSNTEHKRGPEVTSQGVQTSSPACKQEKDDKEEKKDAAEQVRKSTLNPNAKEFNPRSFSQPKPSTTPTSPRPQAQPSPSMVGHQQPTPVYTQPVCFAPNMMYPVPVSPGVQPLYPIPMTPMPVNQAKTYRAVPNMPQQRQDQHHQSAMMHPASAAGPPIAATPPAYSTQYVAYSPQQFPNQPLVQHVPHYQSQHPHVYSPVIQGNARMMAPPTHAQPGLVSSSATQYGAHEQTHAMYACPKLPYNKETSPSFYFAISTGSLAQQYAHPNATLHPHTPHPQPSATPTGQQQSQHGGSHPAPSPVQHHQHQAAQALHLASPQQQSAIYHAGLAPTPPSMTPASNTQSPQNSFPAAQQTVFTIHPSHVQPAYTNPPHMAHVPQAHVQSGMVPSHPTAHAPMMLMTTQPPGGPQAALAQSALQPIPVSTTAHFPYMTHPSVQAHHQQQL
row,Structure (SMILES),Potency
1,Cc1cc(=O)n2nc(N3CCCC3C(=O)Nc3ccc(C(C)C)cc3)sc2n1 (stereo not given),inactive
2,CCN(CC)c1ccc2ccc(=O)oc2c1,inactive
3,CCN(CC)c1ccc2c(C)c(CO)c(=O)oc2c1,inactive
4,CN=C(S)Nc1ccc(OCc2ccccc2)cc1,inactive
5,COC(=O)C1=C(C)N(Cc2ccccc2)C(NCc2ccccc2)=N[C@H]1c1cccc(C(F)(F)F)c1,35.5 µM (active)
6,COc1ccc(CC(N)c2csc(NC(=O)Nc3ccc(C(C)C)cc3)n2)cc1 (stereo not given),39.8 µM (active)
7,CCOC(=O)CCc1c(C)c2cc3c(c(C)c2oc1=O)OCN(CCc1ccccc1OC)C3,inactive
8,COc1ccc2cc3cc(C(=O)Nc4ccc5c(c4)OCO5)oc3nc2c1,22.4 µM (active)
9,CCOC(=O)c1cc2c(=O)n3cccc(C)c3nc2n(CCOC)/c1=N\C(C)=O,inactive
10,O=C1OCCN1C(=O)[C@H]1[C@H](c2ccccc2)C(c2ccccc2)=NN1c1ccccc1,inactive
11,CC(C)c1cc(=O)oc2c3c4c(cc12)CCCN4CCC3,inactive
12,CC#CCN(Cc1ccco1)C(=O)C1CCC(=O)N(CCc2cccc(F)c2)C1 (stereo not given),inactive
13,C=CC[C@@H](CC(=O)N(CCO)Cc1ccccc1)C(=O)N[C@@H](COC(=O)[C@H](CC=C)CC(=O)OC(C)(C)C)Cc1c[nH]c2ccccc12,22.4 µM (active)
14,COC(=O)C1=C(C)NC(=O)NC1c1ccc(OC(=O)c2ccco2)cc1 (stereo not given),inactive
15,Cn1c(=O)c([N+](=O)[O-])c(Cl)c2ccccc21,29.9 µM (active)
16,O=c1ccc2cc(O)c(O)cc2o1,inactive
17,COc1cccc(-n2cnnc2S)c1,inactive
18,COc1ccc(CNc2nc3ccccc3n2C)c(OC)c1,inactive
19,COc1ccc(-c2nc3ccc(C)cn3c2Cc2cccc(F)c2)cc1OC,39.8 µM (active)
20,O=C(Cc1ccccc1)NCc1nnc(S)n1-c1ccc(Br)cc1,inactive
21,CCCCNC(=O)C(C)N(CCN(C)C)C(=O)CCCN1C(=O)NC(c2ccc(Cl)cc2)C(C(=O)OCc2ccccc2)=C1C (stereo not given),25.1 µM (active)
22,COC(=O)c1ccccc1-c1c2ccc(=N)cc-2oc2cc(N)ccc12,inactive
23,Cc1nn(-c2ccccc2)c(Cl)c1C(=O)N1CCN(c2ncnc3c2cnn3-c2ccccc2)CC1,31.6 µM (active)
24,CCOC(=O)c1c(NC(=O)c2ccc(S(=O)(=O)N(C)C3CCCCC3)cc2)sc2c1CCN(C(C)C)C2,inactive
25,COc1ccc(OC)c(NC(=O)CSc2c3c(nc4ccccc24)CCCC3)c1,39.8 µM (active)

row,Structure (SMILES),Potency
1,O=C(O)c1ccc(N2C(=O)CC(SC(=NCc3ccc4c(c3)OCO4)Nc3ccc(F)cc3)C2=O)cc1 (stereo not given),inactive
2,COc1ccc(C2=NN(C(=O)c3ccccc3)C(c3ccc(OC)c(OC)c3)C2)c(O)c1 (stereo not given),inactive
3,O=C(c1coc(=O)c(Br)c1)N1CCC(C(O)(c2ccccc2)c2ccccc2)CC1,inactive
4,COc1cc(/C=C2\C(=N)N3N=CSC3=NC2=O)cc(Br)c1OC(=O)c1ccco1,inactive
5,CCN(CC)c1ccc2cc(-c3nc4ccccc4[nH]3)c(=O)oc2c1,inactive
6,Cc1cc(O)c(C(=O)/C=C/c2ccc(Cl)cc2)c(=O)o1,inactive
7,ClCc1nc2ccccc2n1Cc1ccccc1,inactive
8,Cc1ccc(Cl)cc1-n1c(=O)c2sc3ccccc3c2n(CC(=O)NC2CCCC2)c1=O,11.2 µM (active)
9,CC(C)OCCCn1/c(=N/C(=O)c2cccs2)c(C#N)cc2c(=O)n3ccccc3nc21,inactive
10,O=C(Nc1cccc(S(=O)(=O)N2CCCCCC2)c1)c1ccc(O)nc1,inactive
11,c1ccc(N2CC3CCc4ccccc4C3=N2)cc1 (stereo not given),inactive
12,OCCCNCc1ccc(-c2ccccc2)cc1,inactive
13,COc1cc2c3nnc(-c4ccccc4)c-3cn(Cc3ccc(F)cc3)c2cc1OC,inactive
14,CC(Nc1nc(-c2ccc(F)cc2)cs1)c1nc2cc(Cl)c(N3CCCCC3)cc2n1CCCO (stereo not given),25.1 µM (active)
15,Cn1c(C(=O)NCC2CCCO2)cc2c(=O)n3ccccc3nc21 (stereo not given),inactive
16,Oc1ncc(I)cc1I,inactive
17,CCCCCn1/c(=N/C(C)=O)c(C#N)cc2c(=O)n3ccccc3nc21,inactive
18,CN(C)C(=O)c1cccc(-c2cnc3c(NC=O)cc(-c4cccc(C(F)(F)F)c4)cn23)c1,39.8 µM (active)
19,O=C(CCl)N(Cc1cccc([N+](=O)[O-])c1)c1cccc(Cl)c1,2.67 µM (active)
20,NNC(=O)c1cc2c(N3CCC(Cc4ccccc4)CC3)ncnc2s1,inactive
21,Cc1ccc(S(=O)(=O)N(CCCO)CC(O)CON=C2c3ccccc3-c3ccccc32)cc1 (stereo not given),20 µM (active)
22,Clc1ccc(C2=NN(c3ccccc3)C(c3ccco3)C2)cc1 (stereo not given),inactive
23,CCCN1CCN(c2ncnc3sc(C(=O)Nc4ccc(C(C)C)cc4)c(C)c23)CC1,31.6 µM (active)
24,COc1ccc(C2CC(c3ccc4ccccc4c3)=NN2C(=O)CNC2CCCCC2)cc1 (stereo not given),39.8 µM (active)
25,Cc1cccc(N=Nc2c(O)[nH]c3ccc(F)cc23)c1,inactive
